Screening data (PubChem BioAssay)
Integrin act MD: integrin-mediated muscular dystrophy alleviation activation; Potency, µM (doses to about 38.3 µM), for the others: at the highest dose activation, usual class: activators; alpha7betagal myoblasts, beta-gal FDG fluorescence, 48 h; 0.064% of 350,000 active;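 further: potency means the concentration at half of the fitted maximal effect; 100% = response of the positive control SU9516; nearly all actives have a fitted effect of over 60% in size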
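alpha7betagal+/- myoblasts (passage 13, 250/well) treated 48 h at 37C with compounds at 1:260 dilution of DMSO stock. Lysed, then beta-galactosidase activity read as FDG fluorescence (ex 480/em 540) after 30 min, with pre-read for autofluorescence.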
TrxR1 substrate: substrates of rat thioredoxin reductase 1 | O89049 | purified TrxR1 substrate turnover, NADPH consumption readout | Potency, µM (series often up to 114 µM), for the others: at the top dose activity change, negative = substrate turnover | 0.01% of 390,000 active; further: potency means the concentration at half of the fitted maximal effect; nearly all actives have a fitted effect of over 50% in size
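Rat TrxR1, dispensed at 90 nM, was prereduced with 400 uM NADPH (final) for 5 min at ~22 deg C, then incubated with compound 15 min before 400 uM selenite. A first-read NADPH fluorescence drop versus no-compound background flagged substrates.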
LDHA block: LDHA (human) enzyme inhibition; purified LDHA, NADH/diaphorase-resazurin fluorescence; stronger effect = lower value; activity change, % (values are at about 110 or 230 µM); 0.15% of 480,000 active; in the data active means activity change below about -30%; inconclusive means mostly about -25% to -30%;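 further: plate controls were DMSO wells for no effect and wells without enzyme for full effect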
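Human LDH5 (2 nM) was incubated with 0.06 mM NADH and 0.2 mM pyruvate for 5 min at room temperature in Tris pH 7.4. Remaining NADH was coupled through diaphorase/resazurin, and resorufin fluorescence was read at 0 and 20 min.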
GALK inhibitor: blocks human galactokinase activity. P51570. Purified GALK, Kinase-Glo residual ATP luminescence. Potency, µM (highest dose often 57.5 µM), inactives show top-dose activity change, negative = inhibition, most hits filed as inhibitors. 0.007% of 270,000 active. AID 1868; further: potency means the concentration at half of the fitted maximal effect
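Luminescence from leftover ATP (Ultra-Glo luciferase/luciferin) served as read-out after a 1 h room-temperature reaction of 5 nM GALK with 35 uM ATP and 100 uM galactose.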
PI4K2A inh: inhibitors of human PI4K2A. Q9BTU6. purified PI4K2A, ADP-Glo luminescence, 1 h; stronger effect = lower value. activity change, negative = inhibition, % at 76.9 µM. 0.13% of 420,000 active. AID 1346378; in the data active means activity change below about -50%; inconclusive means mostly about -30% to -49%;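 further: -100% = wells without enzyme as full effect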
Target sequence (Q9BTU6 whole entry, looked up): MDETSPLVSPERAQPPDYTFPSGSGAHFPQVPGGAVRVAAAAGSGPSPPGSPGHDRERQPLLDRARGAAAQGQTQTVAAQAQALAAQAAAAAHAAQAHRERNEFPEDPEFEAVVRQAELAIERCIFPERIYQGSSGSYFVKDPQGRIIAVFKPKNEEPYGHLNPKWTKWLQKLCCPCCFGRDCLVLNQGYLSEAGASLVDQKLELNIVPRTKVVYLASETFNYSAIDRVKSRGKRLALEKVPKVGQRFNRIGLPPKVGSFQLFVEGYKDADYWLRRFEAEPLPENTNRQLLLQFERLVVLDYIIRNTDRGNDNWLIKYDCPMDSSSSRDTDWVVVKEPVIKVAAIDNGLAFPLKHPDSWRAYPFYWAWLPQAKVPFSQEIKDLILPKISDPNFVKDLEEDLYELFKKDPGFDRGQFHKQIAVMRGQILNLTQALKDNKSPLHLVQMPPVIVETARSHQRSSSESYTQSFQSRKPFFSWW
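Compounds are screened against recombinant PI4K2A using PI as substrate and ATP, the latter dispensed at 300 microM. Reactions run one hour at ambient temperature before ADP-Glo detection; full inhibition defined by wells lacking enzyme.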
TrxR1 inh: inhibitors of rat thioredoxin reductase 1; recombinant rTrxR1, NADPH fluorescence consumption, selenite substrate; Potency, µM (doses to about 114 µM), for inactives: at the top dose activity change, negative = inhibition, most hits filed as inhibitors; 1% of 390,000 active; AID 588453; further: potency means the concentration at half of the fitted maximal effect; nearly all actives have a fitted effect of over 65% in size
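Rat TrxR1 (90 nM in the dispensed reagent) was pre-reduced with 400 uM NADPH for 5 min at room temperature, then incubated with compound for 15 min. After 400 uM selenite was added, NADPH fluorescence (Ex 340/Em 450 nm) was followed for 8 min.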
Active calls of the source: *; ? = inconclusive; / = no result shown; ! = a repeat was not active; [ ] = dose if it differs, or a comment. An excerpt weighted towards active compounds, which were near 1.1% of everything screened. Unless noted, the call rests on the fitted dose curve; in most records, active means well fitted curve in the direction sought with a large enough effect; inconclusive means small, poorly fitted or top-dose-only effect, or another doubt; inactive means no such curve, though single readings can be large; an effect the other way counts as inactive or inconclusive. Unless noted, on the % scale 0 is the no-effect control and ±100 the full control effect.

SMILES	Integrin act MD	TrxR1 substrate	LDHA block	GALK inhibitor	PI4K2A inh	TrxR1 inh
O=C1NN(c2ccccc2)C(=O)/C1=C\c1ccccc1	?	-4.7%	0.5	-3.8%	-29.7	28.2µM*
Fc1cccc(Cl)c1C1Nc2cccc3cccc(c23)N1	-26.5%	-3.9%	12.1	1.8%	-13.5	56.2µM*
CCOC(=O)c1cnc2c(C)cccc2c1Nc1ccccc1OCC	/	/	-34.7*	/	/	/
COc1cc(-c2nnc(SCC(=O)NC(C)C)o2)cc(OC)c1OC	/	2.3%	2.0	/	-9.0	4.7%
O=C(N/N=C/c1cn[nH]c1-c1ccc(F)cc1)c1ccncc1	14.1µM*	-0.3%[57.1 µM]	-6.1	-2.5%	2.5	-3.8%[57.1 µM]
CCCc1c(C(=O)OCC)sc(N)c1C#N	?	8.5%[57.1 µM]	-7.7	2.5%	-2.6	25.2%[57.1 µM]
CN1CCN(C(c2ccc(Cl)cc2)c2cc(Cl)c3cccnc3c2O)CC1 (stereo unspecified)	0.0%	2.5%	1.4	0.8%	12.6	6.31µM*
O=c1c2cc(N3CCOCC3)ccc2[nH]c(=S)n1Cc1ccc(Cl)cc1	9.1%	8.8%	10.1	0.6%	6.0	7.6%
CCN(C(=O)CSc1nc2scc(-c3ccccc3)c2c(=O)n1C)C1CCS(=O)(=O)C1 (stereo unspecified)	25.2%	3.3%	-1.1	/	1.2	25.1%
CN(c1ccccc1)S(=O)(=O)c1ccc(NC(=O)c2nc(S(C)(=O)=O)ncc2Cl)cc1	-66.4%	0.4%	-4.2	2.2%	-6.4	0.794µM*
CCCCC(=O)Nc1ccc(C(=O)NNC(=O)CCc2ccccc2)cc1	7.0%	19.6%	-13.5	-1.9%	0.9	28.6%
Cc1cc(/C=C2\C=Cc3ccccc32)cc(C)c1[N+](=O)[O-]	/	-5.5%	-3.9	/	/	20µM*
S=C(c1ccc(-c2ccc(Cl)c(Cl)c2)o1)N1CCOCC1	-3.4%	-6.8%	-6.2	-2.4%	-1.8	28.2µM*
CCOC(=O)c1ccc(NC(=O)CC2SC(c3cc4ccccc4oc3=O)=NC2=O)cc1 (stereo unspecified)	/	/	-30.6*	/	/	/
CN(C)CCCOc1ccc(C(C)(C)c2ccccc2)cc1	-65.3%	-0.6%	-15.6	-0.2%	-2.5	13.6%
CC(=O)OCCCNc1cc(Sc2ccc(C)cc2)c2nonc2c1[N+](=O)[O-]	-14.0%	-6.3%	-0.2	0.1%	3.3	11.2µM*
CC(=O)Nc1cccc(NC(=O)c2cc(-c3cccs3)nc3ccccc23)c1	/	/	11.5	/	/	/
O=S1(=O)CCO[C@H]2CCCC[C@@H]2N1Cc1ccccc1Br	/	-4.8%	/	/	/	-4.7%
CCN(CC)c1ccc(N=Cc2ccc(Br)s2)cc1	/	/	25.5	/	/	/
COc1ccccc1N1CCN(CCN(C(=O)C2CCCCC2)c2ccccn2)CC1	/	2.3%	-4.4	/	-65.4*!	3.7%
O/N=C(/Cc1ccccc1)c1ccc(O)cc1O	/	/	0.6	/	/	/
COc1ccc(C#Cc2c(-c3ccccc3)n(-c3ccccc3)c3ccc(CO)cc23)cc1	15.8%	128.3%	-13.0	/	-5.2	35.5µM*
O=C(N/N=C/c1cc(Br)c(Br)o1)c1cc2ccccc2o1	-32.5%	13.2%	-43.6*	1.1%	3.3	4.2%
CC(=O)c1ccc(OC(=O)COc2ccccc2Cl)cc1	11.3%	1.9%	-4.1	-0.2%	11.4	17.8µM*
Cc1ccc(C)c(C(=O)Cn2nc(C(=O)O)c3ccccc3c2=O)c1	/	/	0.6	/	/	/
SMILES	Integrin act MD	TrxR1 substrate	LDHA block	GALK inhibitor	PI4K2A inh	TrxR1 inh
COc1cccc(C=Nc2ccc3c(c2)OCCO3)c1O	0.8%	-12.7%	4.0	0.8%	-62.9*	-16.7%
CCN(CC)c1ccc(S(=O)(=O)N2CCOCC2)cc1NC(=O)COC(=O)/C=C/c1ccccc1	-13.5%	-11.3%	-5.9	/	-0.4	-4.0%
CCN(CC)C(=O)c1sc(NC(=O)C2c3ccccc3Oc3ccccc32)c(C#N)c1C	/	/	-22.2	/	/	/
COC(=O)CN1C(=O)S/C(=C/c2ccc(N3CCCCC3)o2)C1=O	-69.0%	-15.0%	50.5	-0.7%	-16.3	3.55µM*
Cc1cnc2c(S(=O)(=O)NCC3CC3)cccc2c1	/	/	-1.3	/	/	/
CCSc1ncc(Cl)c(C(=O)Nc2ccc(S(=O)(=O)N3CCC(C)CC3)cc2)n1	/	-3.1%	3.3	/	6.6	21.1%
Cc1ccc(CS(=O)(=O)c2ncc(Cl)c(C(=O)Nc3nc4ccc(F)cc4s3)n2)cc1	/	-3.4%	-2.0	/	-1.7	?
CCCN(Cc1ccc(F)cc1)Cc1cc(=O)n2c3c(sc2n1)CCCC3	/	/	1.3	/	/	/
Cc1noc(C)c1Cn1c(=O)c2c(ncn2CCC(C)C)n(Cc2ccccc2)c1=O	/	/	11.3	/	/	/
Cn1cc(S(=O)(=O)N2CCC(C(=O)Nc3cccc(F)c3)CC2)cc1C(N)=O	/	/	-30.3*	/	/	/
COc1cc(CN2C(=O)C(=O)c3cc(C)ccc32)ccc1OCCC(C)C	/	/	3.4	/	/	/
COc1ccc(C(=O)O)cc1CN1CCCCC1	/	/	1.4	/	/	/
C=CCNc1nc(-c2c(N)n(CCC)c(=O)n(C)c2=O)cs1	/	/	7.5	/	/	/
COC(=O)C1=C(NC(=O)COc2ccc3ccccc3c2)CCS1	19.3%	29.7%	1.3	0.3%	2.4	79.4µM*
Cc1ccccc1COc1ccc(C2C3=C(CC(C)(C)CC3=O)OC3=C2C(=O)CC(C)(C)C3)cc1	/	/	1.6	/	/	/
COC(=O)c1nn(-c2ccc3c(c2)OCO3)cc1O	14.7%	80.0%	6.5	5.6%	-24.6	21.4%
O=C1c2ccccc2-c2c1cccc2C(=O)N1CCN(C(=O)c2ccco2)CC1	-33.4%	8.6%	0.3	-0.2%	-3.2	31.6µM*
CCN1C(=O)/C(=C/c2ccc(C)o2)N(C)C1=S	5.8%	-11.0%	14.0	0.4%	2.8	31.6µM*
CCCCn1c(/C=C/c2ccco2)nc2ccccc21	-9.3%	4.9%	3.5	0.3%	-4.2	50.1µM*
C1=Cc2ccccc2/C1=C\c1cccc(/C=C2\C=Cc3ccccc32)c1	/	-1.2%	-1.9	/	/	20µM*
O=C(c1ccoc1)N1CCC2(CC1)Oc1ccc(Cl)cc1C(=O)C21CC(c2ccc(Cl)cc2)=NO1 (stereo unspecified)	14.1%	-1.0%	-6.7	-2.2%	-3.2	-2.5%
COC(CNC(=O)C1CCN(c2ncnc3sc4c(c23)CCC4)CC1)OC	/	/	-22.2	/	/	/
O=C(CC1SC(c2cc3ccccc3oc2=O)=NC1=O)Nc1ccc2ccccc2c1 (stereo unspecified)	/	/	34.3	/	/	/
